This is a sample that favours compounds with a hit; in the whole collection about 5.2% have one here.
Sfp inh – blocks B. subtilis Sfp PPTase activity; AID 1490; Potency, µM, for inactives: largest response in the series, negative = inhibition, actives largely listed as inhibitors; 310,000 compounds, 3.5% hits; Biochemical Sfp PPTase activity, qHTS; Q9F4F7;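 note: the enzyme is Sfp with the accession as filed and its product quenches rhodamine fluorescence; potency is the fitted concentration of half-maximal effect; 0% = enzyme reaction without inhibitor and -100% = no enzyme wells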
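Compounds were incubated with enzyme (final 15 nM) for 15 min at room temperature before substrate addition started the reaction. Fluorescence at 525 nm excitation, 598 nm emission was recorded immediately and after 30 minutes.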
Tau fibril FP – inhibitors of human tau fibril formation | P10636 | K18 P301L tau heparin fibrillization, Alexa594 FP, 6 h | Potency, µM (series often up to 57.7 µM), inactives show at the top dose activity, negative = inhibition, actives largely listed as inhibitors | 280,000 compounds, 0.39% hits | AID 1468; note: potency is the fitted concentration of half-maximal effect; nearly all actives have a fitted effect of over 55% in size
Target sequence (P10636 561-689 P618L limits assumed): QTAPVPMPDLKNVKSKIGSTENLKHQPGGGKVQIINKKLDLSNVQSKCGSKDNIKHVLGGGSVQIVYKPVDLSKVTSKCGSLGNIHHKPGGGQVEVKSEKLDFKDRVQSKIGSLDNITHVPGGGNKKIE
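Compound effects on tau fibrillization are measured by Alexa 594 fluorescence polarization (ex 555, em 632 nm). K18 P301L tau is used at 15 uM with 0.24 uM labeled tracer, and 20 uM heparin induces aggregation over 6 hr at 37 C.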
Tau ThT inhib – blocks human tau fibril formation measured by thioflavin T; P10636; recombinant tau K18 P301L, heparin-induced fibrillization, ThT fluorescence; Potency, µM (doses to about 57.4 µM), for the others: at the highest dose activity, negative = inhibition, actives largely listed as inhibitors; 270,000 compounds, 2.1% hits; note: potency is the fitted concentration of half-maximal effect; nearly all actives have a fitted effect of over 55% in size
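Aggregation was driven by heparin (20 uM final) acting on recombinant tau […] bearing P301L in 100 mM sodium acetate pH 7; fibrils were detected with Thioflavin T.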
FBPA coupling cs – inhibits coupling enzyme system, counter-screen for aldolase hits | activity change, negative = inhibition, % at 58.2 µM, hits read low | coupling enzyme system counterscreen, AmpLite Red fluorescence | 290,000 compounds, 0.67% hits; in the data active = activity change below about -30%
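Fluorescence at 525 nm excitation and 598 nm emission measured inhibition of the coupled detection system without aldolase. Compounds (at 57.5 uM final) were preincubated 10 min at room temperature with coupling enzyme reagent before a 20 min substrate/AmpLite Red step.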
Tau fluor cs – counter-screen for tau fibril formation inhibitors; tau K18 P301L (four-repeat tau fragment) Alexa594 fluorescence, heparin fibrillization; Potency, µM (highest dose often 57.7 µM), for inactives: top-dose activity change, negative = decrease; 280,000 compounds, 0.93% hits; AID 1463; note: potency is the fitted concentration of half-maximal effect; nearly all actives have a fitted effect of over 55% in size
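Human K18 P301L tau (15 uM unlabeled plus 0.24 uM Alexa 594-labeled, final) in 100 mM sodium acetate pH 7 was mixed with compound and 20 uM heparin and incubated 6 hr at 37 C.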
* hit, by the source's call; ? = inconclusive; / = no result shown; [ ] = remark or other dose. Unless noted, calls come from the whole dose curve; as a rule, active = well fitted curve in the direction sought with a large enough effect; inconclusive = small, poorly fitted or top-dose-only effect, or another doubt; inactive = no such curve, though single readings can be large; an effect the other way counts as inactive or inconclusive. Unless noted, % is set by controls: 0 for no effect and ±100 for the full control effect.

SMILES | Sfp inh | Tau fibril FP | Tau ThT inhib | FBPA coupling cs | Tau fluor cs
Cc1[nH]c(=S)[nH]c(=O)c1CCC1OCCO1 | 79µM* | 17% | / | 0 | -10%
CC(=O)Nc1ccc(SCCN2CCN(CCc3ccccc3)CCC2=O)cc1 | 50µM* | / | / | 2 | /
Cc1ccnc(SCC(=O)O)n1 | 4% | 5% | 0% | 4 | -2%
CCN1CCN(c2cc(N3CCc4ccccc4C3)c(F)cc2[N+](=O)[O-])CC1 | -8% | 6% | 14µM* | -3 | -22%
COC(=O)COc1ccc(C2Nc3c(Cl)ccc(C(=O)O)c3C3C=CCC32)cc1 (stereo not given) | 10µM* | -17% | ? | -3 | -28%
Nn1cnnc1N/N=C/c1ccc(Cl)c([N+](=O)[O-])c1 | ? | ? | 25µM* | -26 | -26%
Cc1ccc(CNc2ccc(-c3nc(C(C)C)no3)cc2[N+](=O)[O-])cc1 | / | -9% | 9% | / | 12%
CC(=O)N1CCC[C@@]2(CCN(C(c3ccccc3)c3ccccc3)C2)C1 | 18% | / | / | 5 | /
Cc1c(C(=O)NCc2cccc(Cl)c2)sc2nc3n(c(=O)c12)CCC3 | / | ? | -17% | / | ?
O=c1c(S(=O)(=O)c2ccccc2)cn(Cc2ccccc2)c2cc(N3CCOCC3)c(F)cc12 | / | 9% | -11% | / | -11%
C=CCCC(=O)Nc1nc(C)c(-c2csc(Nc3cc(OC)ccc3OC)n2)s1 | 1% | 13% | 14µM* | 1 | 14µM*[quencher]
CC1=NN(c2ccc(C)cc2)C(=O)/C1=C/c1ccc(-c2cc([N+](=O)[O-])ccc2O)o1 | -18% | / | / | -6 | /
CCN(CC)CCCN1C=C2C(=O)C(C)(OC(=O)c3cccs3)C(=O)C=C2C=C1CCCC(=O)OC (stereo not given) | -18% | 8%[11.6 µM] | 5%[11.5 µM] | -1 | -1%[11.6 µM]
Nc1sc2c(c1C(=O)c1ccccc1)CCCC2 | 50µM* | -4% | ? | -2 | ?
O=C1C=C(c2ccccc2)C(=O)N1Nc1ccccc1 | 10µM* | -14% | ? | 1 | -7%
COC(=O)c1[nH]c2cc(C)ccc2c1NC(=O)CN1CCOCC1 | 24% | 4% | -8% | 5 | -8%
Nc1nc(CSc2nc3ccccc3[nH]2)cs1 | 45µM* | -8% | ? | -7 | -16%
O=C(NCc1ccccc1)c1ccc2nccnc2c1 | 2% | -5% | -7% | 2 | -6%
CSc1ccc(CN2CCC(C(=O)NCc3ccc(C)cc3)CC2)cc1 | 56µM* | 6% | 4% | -1 | 1%
CCOC(=O)OCC1OC(C#Cc2ccccc2)C=CC1OC(=O)OCC (stereo not given) | -2% | -23%[11.6 µM] | ? | 4 | -11%[11.6 µM]
COC(=O)c1[nH]c2cc(OC)ccc2c1NC(=O)CN1CCN(c2cccc(C)c2)C(C)C1 (stereo not given) | -7% | ? | ? | 3 | 14µM*[quencher]
COc1ccc(CC(=O)n2[nH]c(=O)ccc2=O)cc1OC | 3.5µM* | -19% | -14% | 4 | -22%
Nc1[nH]n2c(=O)cc(-c3ccccc3)nc2c1N=Nc1ccc(S(N)(=O)=O)cc1 | 3% | 3% | 2.2µM* | 6 | ?
CCSC1=NC2(CCN(C(=O)NC3CCCCC3)CC2)N=C1c1ccc(OC)cc1 | / | -1% | ? | / | -16%
COc1cc2c(cc1OC)n(CC(=O)c1ccc(C)cc1)c(=O)n1nc(CCn3nc(C)cc3C)nc21 | / | -8% | 11% | / | 5%
SMILES | Sfp inh | Tau fibril FP | Tau ThT inhib | FBPA coupling cs | Tau fluor cs
O=C(N/N=C\c1ccc(F)cc1)c1csnn1 | 1.4µM* | -12% | ? | 1 | -9%
Cc1cccc([C@@H]2CN(C)CCc3c2cc(O)c(O)c3Cl)c1 | 79µM* | -2% | -19% | -7 | -18%
COc1cc(CNCc2ccccn2)ccc1OCc1c(Cl)cccc1Cl | 40µM* | -3% | -11% | 1 | -13%
COc1cccc(CN2CCN(Cc3ccco3)CC2)c1 | 45µM* | / | / | -2 | /
COc1cccc(-c2cc(C(=O)Nc3ccc4c(c3)OCCO4)c3ccccc3n2)c1 | 5% | ? | 2% | -6 | ?
CC(C)CN=Cc1c(O)c([N+](=O)[O-])cc2oc3c(c12)CCCC3 | -15% | ? | 4.5µM* | -32* | ?
COc1ccc(C(=O)COC(=O)c2ccccc2NS(=O)(=O)c2ccc(O)c([N+](=O)[O-])c2)cc1 | 8% | 10% | 16µM* | 11 | -30%
CC(=O)Nc1ccc(Nc2nc(-c3sc(NC(C)=O)nc3C)cs2)cc1 | ? | / | / | -5 | /
Cc1ccc2c(c1)cc1c(=O)n(CC(=O)NC3CCCCC3)nc(C)n12 | / | 4% | 2% | / | -1%
CC1CCCCN1CCCNC(=O)CN1C(=O)c2cccnc2Oc2ccccc21 (stereo not given) | 7% | -5% | 0% | / | -1%
CC(=O)NCCNc1ccnc(-c2ccccc2C(F)(F)F)n1 | -4% | / | / | -4 | /
CC(C)C[C@H](NC(=O)[C@@H]1CCCN1C(=O)[C@H](Cc1ccccc1)NC(=O)[C@H](C)NC(=O)[C@H](CCC(=O)O)NC(=O)[C@H](C)NC(=O)[C@H](CO)NC(=O)[C@H](CCC(=O)O)NC(=O)[C@H](CC(=O)O)NC(=O)[C@H](CCC(=O)O)NC(=O)[C@H](C)NC(=O)CNC(=O)[C@H](CC(N)=O)NC(=O)[C@@H]1CCCN1C(=O)[C@H](Cc1ccc(O)cc1)NC(=O)[C@@H](NC(=O)[C@H](CCCCN)NC(=O)[C@@H](NC(=O)[C@@H]1CCCN1C(=O)[C@@H](N)CCCNC(=N)N)C(C)C)C(C)C)C(=O)N[C@@H](CCC(=O)O)C(=O)N[C@@H](Cc1ccccc1)C(=O)O | 5% | / | / | 1 | /
N#CC1=C(N)Oc2n[nH]c(-c3ccccc3)c2C1c1cccnc1 (stereo not given) | 15% | -11% | ? | 2 | -14%
COc1ccc(-c2cc3nc(C)c(CCC(=O)NCc4ccccc4Cl)c(C)n3n2)c(OC)c1 | / | ? | -5% | / | -23%
O=C(O)c1ccc(NC(=S)NC(=O)c2ccc(-c3ccc(Br)cc3)o2)cc1 | 45µM* | / | / | 2 | /
COC(=O)C1=C(C)OC(N)=C(C#N)C1c1ccccc1 (stereo not given) | 0% | 2% | 8% | 2 | 1%
CCOc1ccc(NC(=O)C(=O)NCCc2csc(-c3ccc(F)cc3)n2)cc1 | / | -8% | -4% | / | 11%
COc1ccc(CCNC(=O)c2cc3c(s2)-c2c(C)cccc2OC3)c(OC)c1 | / | 0% | ? | / | ?
O=C(Oc1cccccc1=O)c1ccccc1 | 25µM* | 4% | ? | 2 | -8%
O=C(Nc1ccc2c(c1)nc1n2CCN(C2CCCCC2)C1)NC1CCCCC1 | -2% | 9% | ? | -32* | -24%
CCC12C=C(/C=C/c3ccccc3)C(CC)(C1)C(c1ccccc1)CC2=O (stereo not given) | -9% | 1%[11.6 µM] | -2%[11.5 µM] | 1 | -4%[11.6 µM]
C/C=C(/CC[C@@H](C)[C@H]1CCC2C3=CC[C@H]4[C@H](C)[C@@H](O)CC[C@]4(C)C3CC[C@@]21C)C(C)C (stereo not given in full) | -1% | 1% | -20% | 3 | 1%
CCCCCC1CC1C(=O)N/N=C/c1ccc(N(C)C)cc1 (stereo not given) | -16% | 4% | 16µM* | / | ?
CCOc1ccccc1C(=O)Nc1ccc2nc(N(CC)CC)cc(C)c2c1 | / | -2% | ? | / | -22%
CCCOc1ccc(/C=C2/C(=O)ON=C2C)cc1OCC | ? | / | / | -2 | /
Cc1ccccc1C(=O)Nc1cccc(C(=O)N/N=C/c2cc(Cl)cc([N+](=O)[O-])c2O)c1 | 15% | 7% | 4µM* | 7 | ?
Cc1ccccc1NC(=O)/C(=C/c1ccco1)c1ccccc1 | 56µM* | -10% | -14% | 0 | -22%

Screening data deposited in PubChem BioAssay by National Center for Advancing Translational Sciences (NCATS).
